# Data: the supplement of paper PMC8728848
# Only a selection was taken, and the strongest signals are over-represented in it overall.
# B1: Cohesin-hLangerin (Homo sapiens) (protein)
# chain: LDDLDAVRIKVDTVNAKPGDTVRIPVRFSGIPSKGIANCDFVYSYDPNVLEIIEIEPGDIIVDPNPDKSFDTAVYPDRKIIVFLFAEDSGTGAYAITKDGVFATIVAKVKEGAPNGLSVIKFVEVGGFANNDLVEQKTQFFDGGANVGDTTEPATPTTPVTTPTTTDDLDAASYPRFMGTISDVKTNVQLLKGRVDNISTLDSEIKKNSDGMEAAGVQIQMVNESLGYVRSQFLKLKTSVEKANAQIQILTRSWEEVSTLNAQIPELKSDLEKASALNTKIRALQGSLENMSKLLKRQNDILQVVSQGWKYFKGNFYYFSLIPKTWYSAEQFCVSRNSHLTSVTSESEQEFLYKTAGGLIYWIGLTKAGMEGDWSWVDDTPFNKVQSARFWIPGEPNNAGNNEHCGNIKAPSLQAWNDAPCDKTFLFICKRPYVPSEPHHHHHH
# Key:
# Experiment in all cases: glycan array binding signal (z-score within array); higher = stronger binding
# Conditions in all cases: glycan notation: IUPAC condensed, linker removed
# [1] = target: Fuc(a1-2)Gal(b1-3)[Fuc(a1-4)]GlcNAc(b1-2)Man(a1-3)[Fuc(a1-2)Gal(b1-3)[Fuc(a1-4)]GlcNAc(b1-2)Man(a1-6)]Man(b1-4)GlcNAc(b1-4)[Fuc(a1-6)]GlcNAc(b1-4)[Fuc(a1-6)]GlcNAc
# In short: (§1)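 Negative Z-scores can be read as non-binding. The Z-score is calculated within each array and then averaged across arrays of one protein sequence at different concentrations or buffers and across linkers. Arrays, 3228 in all, were curated from the Consortium for Functional Glycomics database and kept only where the protein sequence was available.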
# Fuc(a1-2)Gal6S(b1-4)Glc = target: Fuc(a1-2)Gal6S(b1-4)Glc
# In short: as §1
# [2] = target: Fuc(a1-2)[Gal(a1-3)]Gal(b1-3)GlcNAc(b1-2)Man(a1-3)[Fuc(a1-2)[Gal(a1-3)]Gal(b1-3)GlcNAc(b1-2)Man(a1-6)]Man(b1-4)GlcNAc(b1-4)[Fuc(a1-6)]GlcNAc
# In short: as §1
# [3] = target: Fuc(a1-2)[Gal(a1-3)]Gal(b1-3)GlcNAc(b1-6)GalNAc
# In short: as §1
# [4] = target: Fuc(a1-2)[Gal(a1-3)]Gal(b1-4)GlcNAc(b1-2)Man(a1-3)[Fuc(a1-2)[Gal(a1-3)]Gal(b1-4)GlcNAc(b1-2)Man(a1-6)]Man(b1-4)GlcNAc(b1-4)[Fuc(a1-6)]GlcNAc
# In short: as §1
# [5] = target: Fuc(a1-2)[Gal(a1-3)]Gal(b1-4)GlcNAc(b1-3)[Fuc(a1-2)[Gal(a1-3)]Gal(b1-4)GlcNAc(b1-6)]GalNAc
# In short: as §1
# [6] = target: Fuc(a1-2)[Gal(a1-3)]Gal(b1-4)GlcNAc(b1-6)GalNAc
# In short: as §1
# [7] = target: Fuc(a1-2)[Gal(a1-4)]Gal(b1-4)GlcNAc
# In short: as §1
# [8] = target: Fuc(a1-2)[GalNAc(a1-3)]Gal(b1-3)GalNAc(a1-3)[Fuc(a1-2)]Gal(b1-4)GlcNAc
# In short: as §1
# [9] = target: Fuc(a1-2)[GalNAc(a1-3)]Gal(b1-3)GlcNAc(b1-2)Man(a1-3)[Fuc(a1-2)[GalNAc(a1-3)]Gal(b1-3)GlcNAc(b1-2)Man(a1-6)]Man(b1-4)GlcNAc(b1-4)[Fuc(a1-6)]GlcNAc
# In short: as §1
# [10] = target: Fuc(a1-3)[Gal(b1-4)]GlcNAc(b1-3)Gal(b1-4)[Fuc(a1-3)]GlcNAc
# In short: as §1
# [11] = target: Fuc(a1-3)[Gal(b1-4)]GlcNAc(b1-3)Gal(b1-4)[Fuc(a1-3)]GlcNAc(b1-3)Gal(b1-4)[Fuc(a1-3)]GlcNAc
# In short: as §1
# [12] = target: Gal(b1-3)GalNAc(a1-3)[Fuc(a1-2)]Gal(b1-4)Glc
# In short: as §1
# [13] = target: Gal(b1-3)GlcNAc(b1-2)Man(a1-3)[Gal(b1-3)GlcNAc(b1-2)Man(a1-6)]Man(b1-4)GlcNAc(b1-4)[Fuc(a1-6)]GlcNAc
# In short: as §1
# [14] = target: Gal(b1-3)GlcNAc(b1-2)Man(a1-3)[GlcNAc(b1-4)][Gal(b1-3)GlcNAc(b1-2)Man(a1-6)]Man(b1-4)GlcNAc(b1-4)GlcNAc
# In short: as §1
# [15] = target: Gal(b1-3)GlcNAc(b1-2)[Gal(b1-3)GlcNAc(b1-6)]Man(a1-6)[Gal(b1-3)GlcNAc(b1-2)Man(a1-3)]Man(b1-4)GlcNAc(b1-4)GlcNAc
# In short: as §1
# [16] = target: Gal(b1-3)GlcNAc(b1-3)Gal(b1-4)GlcNAc(b1-3)Gal(b1-4)GlcNAc(b1-2)[Gal(b1-3)GlcNAc(b1-3)Gal(b1-4)GlcNAc(b1-3)Gal(b1-4)GlcNAc(b1-6)]Man(a1-6)[Gal(b1-3)GlcNAc(b1-3)Gal(b1-4)GlcNAc(b1-3)Gal(b1-4)GlcNAc(b1-2)Man(a1-3)]Man(b1-4)GlcNAc(b1-4)[Fuc(a1-6)]GlcNAc
# In short: as §1
# Gal(b1-4)Glc = target: Gal(b1-4)Glc
# In short: as §1
# [17] = target: Gal(b1-4)GlcNAc(b1-2)Man(a1-3)Man(b1-4)GlcNAc(b1-4)GlcNAc
# In short: as §1
# [18] = target: Gal(b1-4)GlcNAc(b1-2)Man(a1-3)[Gal(b1-4)GlcNAc(b1-2)Man(a1-6)][GlcNAc(b1-4)]Man(b1-4)GlcNAc(b1-4)[Fuc(a1-6)]GlcNAc
# In short: as §1
# [19] = target: Gal(b1-4)GlcNAc(b1-3)Gal(b1-3)GlcNAc
# In short: as §1
# [20] = target: Gal(b1-4)GlcNAc(b1-3)Gal(b1-4)GlcNAc(b1-2)[Gal(b1-4)GlcNAc(b1-3)Gal(b1-4)GlcNAc(b1-6)]Man(a1-6)[Gal(b1-4)GlcNAc(b1-3)Gal(b1-4)GlcNAc(b1-2)Man(a1-3)]Man(b1-4)GlcNAc(b1-4)GlcNAc
# In short: as §1
# [21] = target: Gal(b1-4)GlcNAc(b1-3)Gal(b1-4)GlcNAc(b1-3)Gal(b1-4)GlcNAc(b1-3)Gal(b1-4)GlcNAc(b1-3)Gal(b1-4)GlcNAc(b1-2)[Gal(b1-4)GlcNAc(b1-3)Gal(b1-4)GlcNAc(b1-3)Gal(b1-4)GlcNAc(b1-3)Gal(b1-4)GlcNAc(b1-3)Gal(b1-4)GlcNAc(b1-6)]Man(a1-6)[Gal(b1-4)GlcNAc(b1-3)Gal(b1-4)GlcNAc(b1-3)Gal(b1-4)GlcNAc(b1-3)Gal(b1-4)GlcNAc(b1-3)Gal(b1-4)GlcNAc(b1-2)Man(a1-3)]Man(b1-4)GlcNAc(b1-4)[Fuc(a1-6)]GlcNAc
# In short: as §1
# [22] = target: Gal(b1-4)GlcNAc(b1-3)GalNAc
# In short: as §1
# Gal3S4S(b1-4)GlcNAc = target: Gal3S4S(b1-4)GlcNAc
# In short: as §1
# Gal6S(b1-3)GlcNAc6S = target: Gal6S(b1-3)GlcNAc6S
# In short: as §1
# Gal6S(b1-4)Glc6S = target: Gal6S(b1-4)Glc6S
# In short: as §1
# Gal6S(b1-4)GlcNAc = target: Gal6S(b1-4)GlcNAc
# In short: as §1
# Gal6S(b1-4)GlcNAc6S = target: Gal6S(b1-4)GlcNAc6S
# In short: as §1
# [23] = target: GlcNAc(a1-4)Gal(b1-4)GalNAc
# In short: as §1
# [24] = target: GlcNAc(b1-2)[GlcNAc(b1-4)]Man(a1-3)[GlcNAc(b1-4)][GlcNAc(b1-2)[GlcNAc(b1-6)]Man(a1-6)]Man(b1-4)GlcNAc(b1-4)[Fuc(a1-6)]GlcNAc
# In short: as §1
# [25] = target: GlcNAc(b1-3)Gal(b1-4)GlcNAc(b1-2)Man(a1-3)[GlcNAc(b1-3)Gal(b1-4)GlcNAc(b1-2)Man(a1-6)]Man(b1-4)GlcNAc(b1-4)GlcNAc
# In short: as §1
# [26] = target: GlcNAc(b1-3)Gal(b1-4)GlcNAc(b1-3)Gal(b1-4)GlcNAc(b1-2)[GlcNAc(b1-3)Gal(b1-4)GlcNAc(b1-3)Gal(b1-4)GlcNAc(b1-6)]Man(a1-6)[GlcNAc(b1-3)Gal(b1-4)GlcNAc(b1-3)Gal(b1-4)GlcNAc(b1-2)Man(a1-3)]Man(b1-4)GlcNAc(b1-4)[Fuc(a1-6)]GlcNAc
# In short: as §1
# [27] = target: Man(a1-2)Man(a1-2)Man(a1-6)[Man(a1-3)]Man
# In short: as §1
# [28] = target: Man(a1-2)Man(a1-3)[Man(a1-2)Man(a1-6)]Man(a1-6)[Man(a1-2)Man(a1-2)Man(a1-3)]Man
# In short: as §1
# [29] = target: Man(a1-2)Man(a1-3)[Man(a1-6)]Man(a1-6)[Man(a1-2)Man(a1-3)]Man(b1-4)GlcNAc(b1-4)GlcNAc
# In short: as §1
# [30] = target: Man(a1-2)Man(a1-6)[Man(a1-3)]Man(a1-6)[Man(a1-2)Man(a1-2)Man(a1-3)]Man(b1-4)GlcNAc(b1-4)GlcNAc
# In short: as §1
# Neu5Ac(a2-3)Gal = target: Neu5Ac(a2-3)Gal
# In short: as §1
# [31] = target: Neu5Ac(a2-3)Gal(b1-3)GlcNAc(b1-3)GalNAc
# In short: as §1
# [32] = target: Neu5Ac(a2-3)Gal(b1-3)[Fuc(a1-4)]GlcNAc(b1-3)Gal(b1-4)[Fuc(a1-3)]GlcNAc
# In short: as §1
# [33] = target: Neu5Ac(a2-3)Gal(b1-4)GlcNAc(b1-2)[Neu5Ac(a2-3)Gal(b1-4)GlcNAc(b1-6)]Man(a1-6)[Neu5Ac(a2-3)Gal(b1-4)GlcNAc(b1-2)Man(a1-3)][GlcNAc(b1-4)]Man(b1-4)GlcNAc(b1-4)GlcNAc
# In short: as §1
# [34] = target: Neu5Ac(a2-3)Gal(b1-4)[Fuc(a1-3)]GlcNAc(b1-3)GalNAc
# In short: as §1
# [35] = target: Neu5Ac(a2-8)Neu5Ac(a2-3)Gal(b1-3)GalNAc(b1-4)[Neu5Ac(a2-3)]Gal(b1-4)Glc
# In short: as §1
# [36] = target: Neu5Ac(b2-6)Gal(b1-4)GlcNAc
# In short: as §1
# [37] = target: Neu5Gc(a2-8)Neu5Ac(a2-3)Gal(b1-4)GlcNAc
# In short: as §1
# [38] = target: Neu5Gc(a2-8)Neu5Gc(a2-6)Gal(b1-4)GlcNAc
# In short: as §1
binder,measurement,setting,value
B1,glycan array binding signal (z-score),[1],0.805
same,glycan array binding signal (z-score),Fuc(a1-2)Gal6S(b1-4)Glc,-0.399
same,glycan array binding signal (z-score),[2],3.97
same,glycan array binding signal (z-score),[3],-0.238
same,glycan array binding signal (z-score),[4],3.4
same,glycan array binding signal (z-score),[5],1.3
same,glycan array binding signal (z-score),[6],-0.388
same,glycan array binding signal (z-score),[7],-0.301
same,glycan array binding signal (z-score),[8],-0.411
same,glycan array binding signal (z-score),[9],2.27
same,glycan array binding signal (z-score),[10],-0.026
same,glycan array binding signal (z-score),[11],-0.424
same,glycan array binding signal (z-score),[12],-0.311
same,glycan array binding signal (z-score),[13],0.003
same,glycan array binding signal (z-score),[14],4.37
same,glycan array binding signal (z-score),[15],4.81
same,glycan array binding signal (z-score),[16],5.37
same,glycan array binding signal (z-score),Gal(b1-4)Glc,-0.309
same,glycan array binding signal (z-score),[17],-0.352
same,glycan array binding signal (z-score),[18],-0.449
same,glycan array binding signal (z-score),[19],-0.419
same,glycan array binding signal (z-score),[20],3.41
same,glycan array binding signal (z-score),[21],0.332
same,glycan array binding signal (z-score),[22],-0.438
same,glycan array binding signal (z-score),Gal3S4S(b1-4)GlcNAc,-0.417
same,glycan array binding signal (z-score),Gal6S(b1-3)GlcNAc6S,5.12
same,glycan array binding signal (z-score),Gal6S(b1-4)Glc6S,4
same,glycan array binding signal (z-score),Gal6S(b1-4)GlcNAc,3.76
same,glycan array binding signal (z-score),Gal6S(b1-4)GlcNAc6S,4.85
same,glycan array binding signal (z-score),[23],-0.401
same,glycan array binding signal (z-score),[24],-0.2
same,glycan array binding signal (z-score),[25],-0.336
same,glycan array binding signal (z-score),[26],4.94
same,glycan array binding signal (z-score),[27],5.38
same,glycan array binding signal (z-score),[28],6.69
same,glycan array binding signal (z-score),[29],-0.429
same,glycan array binding signal (z-score),[30],6.34
same,glycan array binding signal (z-score),Neu5Ac(a2-3)Gal,-0.391
same,glycan array binding signal (z-score),[31],-0.31
same,glycan array binding signal (z-score),[32],3.62
same,glycan array binding signal (z-score),[33],-0.447
same,glycan array binding signal (z-score),[34],0.356
same,glycan array binding signal (z-score),[35],-0.417
same,glycan array binding signal (z-score),[36],-0.412
same,glycan array binding signal (z-score),[37],-0.431
same,glycan array binding signal (z-score),[38],-0.412
